The record followed here is PubChem BioAssay AID1963316 (National Center for Advancing Translational Sciences (NCATS), 2024).

Records with an inconclusive call do not appear. Entries that show only a call come without a potency. The source made the active and inactive calls. The call rests on the fitted dose curve.

Sequence of Tyrosine-protein kinase ABL1 (Homo sapiens) (P00519 whole entry, looked up): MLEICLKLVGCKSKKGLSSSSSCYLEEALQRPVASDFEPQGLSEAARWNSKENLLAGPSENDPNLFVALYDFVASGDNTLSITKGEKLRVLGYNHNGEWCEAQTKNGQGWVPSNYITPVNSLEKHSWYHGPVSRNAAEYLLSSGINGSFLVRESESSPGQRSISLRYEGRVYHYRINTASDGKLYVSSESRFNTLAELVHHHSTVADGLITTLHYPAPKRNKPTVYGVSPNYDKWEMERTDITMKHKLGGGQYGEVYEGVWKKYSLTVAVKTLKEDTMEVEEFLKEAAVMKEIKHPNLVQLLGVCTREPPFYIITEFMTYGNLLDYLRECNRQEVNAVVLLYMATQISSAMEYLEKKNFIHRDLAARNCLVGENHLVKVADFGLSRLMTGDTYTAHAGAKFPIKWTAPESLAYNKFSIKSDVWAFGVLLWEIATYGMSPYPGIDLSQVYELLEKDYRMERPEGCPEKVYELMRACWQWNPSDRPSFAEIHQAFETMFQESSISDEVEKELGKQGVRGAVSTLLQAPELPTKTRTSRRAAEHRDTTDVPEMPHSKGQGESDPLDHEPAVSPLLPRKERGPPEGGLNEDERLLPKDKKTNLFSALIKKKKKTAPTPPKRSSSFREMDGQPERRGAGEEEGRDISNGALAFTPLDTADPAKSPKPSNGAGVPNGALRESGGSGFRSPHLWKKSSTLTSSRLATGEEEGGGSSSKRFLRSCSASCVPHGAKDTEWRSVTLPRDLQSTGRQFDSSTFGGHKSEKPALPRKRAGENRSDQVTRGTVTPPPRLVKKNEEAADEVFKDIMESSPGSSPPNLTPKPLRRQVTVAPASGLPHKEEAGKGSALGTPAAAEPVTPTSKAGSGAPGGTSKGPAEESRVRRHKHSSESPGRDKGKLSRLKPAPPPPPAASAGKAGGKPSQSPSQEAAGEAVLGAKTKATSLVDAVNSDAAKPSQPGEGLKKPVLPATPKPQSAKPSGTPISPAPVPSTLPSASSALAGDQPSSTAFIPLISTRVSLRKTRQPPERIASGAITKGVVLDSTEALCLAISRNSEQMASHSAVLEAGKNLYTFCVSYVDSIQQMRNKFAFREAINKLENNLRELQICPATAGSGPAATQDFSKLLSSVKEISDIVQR

The test addresses Tyrosine-protein kinase ABL1 (Homo sapiens) (UniProt P00519). Description: ABL1 kinase (ABL1-N-HiBiT) SDR gain of signal screen - plus ATP. Particulars: purified ABL1-N-HiBiT enzyme, HiBiT luminescence with 50 uM ATP, 30 min; series mostly up to 57.5 µM. An excerpt:
National Center for Advancing Translational Sciences (NCATS),
National Institute of Health (NIH), Maryland
Discovery and optimization of novel protein-binding ligands underlies many of the methods and applications of biology, drug discovery, clinical diagnostics, and environmental toxicology. Assays for detecting the interaction of, for example, a molecule with a macromolecular target also referred to here as the target of interest (TOI) is dependent on a compatible output technology. Depending on the nature and knowledge surrounding the TOI, whether a receptor, enzyme, regulatory subunit or scaffold, or a sequence-defined nucleic acid folded into a complex tertiary structure, assay strategies can vary widely.
Here we exploit ligand-biased changes in the structural dynamics of the target protein to control reporter alpha complementation allowing a non-competitive, non-functional, non-separation measure of ligand-target interaction.
Secondly, we show the specificity and sensitivity of the SDR for the Abelson tyrosine kinase (ABL1) compared to the serine/threonine protein kinase A, using an enriched chemical library of 128 compounds selected, in part, for activity annotated with ABL1 kinase activity using the Pharos database (3).
(1) A. S. Dixon et al., NanoLuc Complementation Reporter Optimized for Accurate Measurement of Protein Interactions in Cells. ACS Chem Biol 11, 400-408 (2016).
Chemistry & Biology, 19, 1060 - 1072 (2012).
(3) K. J. Kelleher et al., Pharos 2023: an integrated resource for the understudied human proteome. Nucleic Acids Res 51, D1405-D1416 (2023).
PROTOCOL TABLE (as described by Inglese J, Shamu CE and Guy RK. 2007)
SEQUENCE No. (e.g., 1, 2, 3, etc.); […] (e.g., C. elegans, Compounds, Incubation, Read, etc.); VALUE and DESCRIPTION.
1. Reagent. Dispense 4 uL ABL1-N-HiBiT enzyme per well at a final enzyme concentration of 10 nM in buffer with 50 uM ATP (SDR assay) into columns 2-48 of four replicate Greiner 1536-well white, solid bottom high base, medium plates per assay. Dispense respective buffer without enzyme at 4 uL/well in column 1 of assay plates using BioRaptr 2.
2. Compounds. Library compounds added at 23 nL/well by pin transfer. DMSO neutral control and imatinib positive control added at 25 nL/well, transfer by Mosquito dispenser.
3. Incubation. Incubate enzyme and compounds at room temperature for 30 min, protected from light.
4. Reagent. (SDR assay) Add 3 uL/well of Nano-Glo HiBiT reagent (Promega) to assay plates with ATP.
5. Incubation. (SDR assay) Incubate enzyme solution and HiBiT reagent at room temperature for 10 min, protect from light.
6. Detector. (SDR assay) Luminescence measured using CCD-based camera (ViewLux) with settings as follows: Exposure, 1 sec; Gain, High; Speed, Slow; Binning, 2X.
Inglese J, Shamu CE and Guy RK, Reporting data from high throughput screening of small molecule libraries, Nature Chemical Biology, 2007, 3(8): 438-441. doi.org/10.1038/nchembio0807-438.
A general note: With HiBiT, luminescence reflects the tagged protein that the partner subunit can reach.
On to `COc1cc2ncnc(Oc3cccc(NC(=O)Nc4cc(C(C)(C)C(F)(F)F)on4)c3)c2cc1OC`, for which the Potency is 1410 nM (active). To `COc1cc2ncnc(-n3nc(-c4ccccn4)nc3N)c2cc1OC` belongs 891 nM (active); to `Cn1sc(=O)n(Cc2ccccc2)c1=O`, “inactive”; to `Cc1ccc(C(=O)Nc2ccc(CN3CCN(C)CC3)c(C(F)(F)F)c2)cc1C#Cc1cnc2[nH]ncc2c1`, 15.8 nM (active).

Consider `N#Cc1cccc(-c2c[nH]c3ncnc(N4CCOCC4)c23)c1`, for which the Potency entry is “inactive”.

As for `CCn1nc(C2CCN(C(=O)CCO)CC2)nc1-c1cnc(N)c(-c2nnc(C(C)(C)C)o2)n1`, the Potency result was “inactive”. With `Cc1cc(Nc2ncc3cc(-c4c(Cl)cccc4Cl)c(=O)n(C)c3n2)ccc1F` the entry was “inactive”; with `COc1cc(N2CCC(N3CCN(C)CC3)CC2)ccc1Nc1ncc(Cl)c(Nc2ccccc2P(C)(C)=O)n1`, 3150 nM (active); with `CCOc1ccn(-c2ccc(F)cc2)c(=O)c1C(=O)Nc1ccc(Oc2ccnc(N)c2Cl)c(F)c1`, 15400 nM (active).

As for `CCCS(=O)(=O)Nc1ccc(F)c(C(=O)c2c[nH]c3ncc(Cl)cc23)c1F`, the Potency entry was “inactive”.

Take `CCNC(=O)Nc1ccc(-c2nc3c(c(N4CCOC[C@@H]4C)n2)CCN(c2ncccn2)C3)cc1`: the Potency entry is “inactive”. With `O=S(=O)(/N=C/c1c(O)ccc2ccccc12)c1cccs1` the entry was “inactive”.

For `COc1ccccc1-c1c[nH]c2ncc(-c3cncc(C(=O)N(C)C)c3)cc12`, the Potency is 19.9 nM (active). For the compound `S=C(NCc1ccc2c(c1)OCO2)N1CCN(c2ncnc3c2oc2ccccc23)CC1`, the Potency entry is “inactive”. To `FC(F)(F)c1ccc(/C=C/c2nc(COc3ccc(CCCCn4ccnn4)cc3)co2)cc1` belongs “inactive”; to `Cn1cc(-c2cc3c(N4CCN(c5ncc([C@@](C)(N)c6ccc(F)cc6)cn5)CC4)ncnn3c2)cn1`, 10300 nM (active); to `O=C(Nc1ccc(OC(F)(F)F)cc1)c1sccc1NCc1ccnc2ccccc12`, “inactive”. To `O=C(Nc1cc(C(F)(F)F)ccc1N1CCCCC1)c1ccncc1` belongs “inactive”; to `Cc1cc(F)ccc1-c1nc(NC(CO)CO)nc2c1ccc(=O)n2-c1c(F)cccc1F`, “inactive”. To `COc1cc(N2CCC(O)CC2)ccc1Nc1nc(Nc2ccccc2S(=O)(=O)C(C)C)c2[nH]cnc2n1` belongs “inactive”. For the compound `COc1ccc(CNC(=O)Nc2ncc([N+](=O)[O-])s2)cc1`, the Potency result was “inactive”. With `Cc1cc(C)c(/C=C2\C(=O)Nc3ccccc32)[nH]1` the entry was “inactive”. With `CC[C@@](C)(Nc1ccnc(-c2c[nH]c3ncccc23)n1)C(=O)NCC(F)(F)F` the figure was 11200 nM (active). With `CNC(=O)c1ccccc1Nc1nc(Nc2ccc(N3CCOCC3)cc2OC)ncc1Cl` the entry was “inactive”. As to `Cc1cccc(C)c1-n1c(=O)c2cnc(Nc3ccc(N4CCN(C)CC4)cc3)nc2n2c3ccccc3nc12`, the Potency entry was “inactive”. As for `C[C@@H]1CCNC(=O)c2cc3ccc(C(=O)Nc4nc5ccccc5n4CCCN(C)C)cc3n21`, the Potency entry was “inactive”.

Turning to `O=C(NOCC(O)CO)c1cc(Br)c(F)c(F)c1Nc1ccc(I)cc1F` (stereo not given), the Potency result is “inactive”. To `COc1ccc(-n2c(C)c([N+](=O)[O-])c3ccc(O)cc32)cc1` belongs “inactive”. To `C[C@@H]1CN(CC(=O)Nc2ccc3c(c2)Cc2cccc(-c4cc(=O)cc(N5CCOCC5)o4)c2S3)C[C@H](C)O1` belongs “inactive”.

In the case of `COc1ccc(S(=O)(=O)N(C(C)=O)c2ccccc2/C=C/c2cc[n+]([O-])cc2)cc1`, the Potency entry is “inactive”. To `Cc1c(Cl)cccc1S(=O)(=O)Nc1nc(NCCc2ccccc2)nc2c1CN(Cc1ccccc1)CC2` belongs “inactive”; to `COc1cc(NC(=O)c2cccc(-n3cc(NC(=O)Nc4cccc(C)c4)cn3)c2)cc(OC)c1OC`, “inactive”. In the case of `Nc1nc(NCCNc2ncc(-n3ccnc3)c(-c3ccc(Cl)cc3Cl)n2)ccc1[N+](=O)[O-]`, the Potency result was “inactive”. To `Cc1ccccc1-n1c([C@H](C)Nc2nc(N)nc3nc[nH]c23)nc2cccc(C)c2c1=O` belongs “inactive”; to `CC(C)(NS(=O)(=O)c1ccc2c(Cl)cnc(N=C(N)N)c2c1)C(=O)O`, “inactive”. Turning to `Cc1ccc(NC(=O)N2CCN(c3nc(N)nc4sc(-c5cccnc5)nc34)CC2)cc1`, the Potency result was “inactive”. With `Cc1[nH]c2ccccc2c1C1=C(NCCc2ccc(F)cc2)C(=O)N(C)C1=O` the entry was “inactive”. To `C=CC(=O)N1CCC[C@@H](n2nc(-c3cccc(C(=O)Nc4ccc(C(C)C)c(C)c4)c3)c3c(N)ncnc32)C1` belongs “inactive”. With `CNS(=O)(=O)c1ccc2c(c1)/C(=C/c1[nH]c3c(c1CCCN1CCN(C)CC1)CCCC3)C(=O)N2` the figure was 1770 nM (active); with `CCN1C(=O)CNc2ncc(-c3ccc(-c4ncn[nH]4)nc3C)nc21`, “inactive”.
